VP16 counter: Gal4-VP16 reporter inhibition counter-screen. Drosophila S2 Gal4-VP16 UAS-luciferase, luminescence, 20 h. Potency, µM (series often up to 53.6 µM), inactives show at the top dose activity, negative = inhibition, hits mostly inhibitors. actives 3.5% (n = 310,000);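 further: Gal4-VP16 expression switched on by copper sulfate through the metallothionein promoter; potency means the concentration at half of the fitted maximal effect; on the % scale 0 is the no-effect control and ±100 the full control effect; nearly all actives have a fitted effect of over 50% in size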
Six1-Eya2 blk: inhibitors of human Six1/Eya2 interaction; actives 0.56% (n = 360,000); Q15475+O00167; AID 651725; AlphaScreen GST-Six1/His-Eya2 binding, biochemical; stronger effect = lower value; activity change, % (concentration not given with the values); in the data active means activity change below about -65%; inconclusive means mostly about -30% to -63%; further: on the % scale 0 is the no-effect control and ±100 the full control effect
Target sequence (O00167 whole entry, looked up): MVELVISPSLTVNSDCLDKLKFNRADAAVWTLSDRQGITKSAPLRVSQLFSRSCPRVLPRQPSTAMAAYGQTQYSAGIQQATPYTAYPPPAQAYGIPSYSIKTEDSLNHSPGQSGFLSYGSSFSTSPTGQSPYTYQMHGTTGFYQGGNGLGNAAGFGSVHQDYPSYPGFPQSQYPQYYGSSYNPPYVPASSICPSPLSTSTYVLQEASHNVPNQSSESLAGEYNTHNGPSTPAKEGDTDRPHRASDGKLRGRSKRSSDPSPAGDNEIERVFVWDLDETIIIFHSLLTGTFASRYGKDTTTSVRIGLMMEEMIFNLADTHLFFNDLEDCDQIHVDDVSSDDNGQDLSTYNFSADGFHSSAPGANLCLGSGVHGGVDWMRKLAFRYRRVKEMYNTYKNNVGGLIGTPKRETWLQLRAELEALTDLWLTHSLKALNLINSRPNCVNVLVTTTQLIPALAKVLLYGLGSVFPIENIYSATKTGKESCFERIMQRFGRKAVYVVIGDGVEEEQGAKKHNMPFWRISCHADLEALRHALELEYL
Target sequence (Q15475 whole entry, looked up): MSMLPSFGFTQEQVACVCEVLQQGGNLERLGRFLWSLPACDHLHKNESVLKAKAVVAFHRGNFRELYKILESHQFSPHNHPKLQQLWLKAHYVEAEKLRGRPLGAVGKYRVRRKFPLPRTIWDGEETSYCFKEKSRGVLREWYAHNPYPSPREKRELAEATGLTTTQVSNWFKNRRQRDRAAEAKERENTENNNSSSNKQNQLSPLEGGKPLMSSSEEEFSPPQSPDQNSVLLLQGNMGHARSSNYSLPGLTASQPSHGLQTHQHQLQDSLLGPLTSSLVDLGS
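Compounds are tested against tagged Six1 and Eya2 proteins bridged by glutathione donor and nickel acceptor beads; after a one-hour incubation at 37 °C without light, AlphaScreen emission is recorded.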
RORgamma inh: inhibitors of mouse ROR gamma transcriptional activity; P51450; Drosophila S2 Gal4-RORgamma UAS-luciferase reporter, 20 h; Potency, µM (doses to about 53.6 µM), without a hit: top-dose activity change, negative = inhibition, usual class: inhibitors; actives 5.4% (n = 310,000); AID 2551; further: potency means the concentration at half of the fitted maximal effect; on the % scale 0 is the no-effect control and ±100 the full control effect; nearly all actives have a fitted effect of over 60% in size
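Drosophila S2 cells stably expressing Gal4-DBD/mouse RORγ fusion under metallothionein promoter plus UAS-luciferase; compound 1 h, then 700 uM CuSO4 induction for 20 h at ambient temperature; inhibition read as reduced luminescence.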
p53 reactivation: restores transcriptional activity of mutant p53; H1299 p53-A138V BP100-luciferase reporter, luminescence, 24 h; Potency, µM (top dose mostly 92.2 µM), for the others: top-dose activity change, positive = activation, most hits filed as activators; actives 0.063% (n = 320,000); AID 504706; further: potency means the concentration at half of the fitted maximal effect; % of control where 0% means no effect; nearly all actives have a fitted effect of over 45% in size
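H1299 (p53-null), stable ts p53-A138V + BP100-Luc; 1000 cells/well, Opti-MEM/10% FBS; cpd 4 pt, 1:5; 24 h, 37 deg C, 5% CO2; detection reagent 10 min RT; luminescence.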
CtBP-E1A inh: inhibitors of CtBP/E1A interaction. AlphaScreen GST-E1A/His-CtBP binding, 1536-well; stronger effect = lower value. activity change, % (no concentration beside the values). actives 0.49% (n = 340,000). AID 651724; in the data active means activity change below about -65%; inconclusive means mostly about -30% to -63%; further: on the % scale 0 is the no-effect control and ±100 the full control effect
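In 5 uL wells, 23 nL compound meets equimolar GST-E1A and His-CtBP (5X stock 125 nM each) for 2 h, 37 °C. Beads (5X, 50 ug/mL) then 1 h, 37 °C, dark.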
* hit, by the source's call; ? = inconclusive; . = not tested or not shown; ! = repeats disagree; [ ] = remark or other dose. In the library only some 5.4% were active in any assay of this set; here they are far more common. Unless noted, the call rests on the fitted dose curve; in most records, active means well fitted curve in the direction sought with a large enough effect; inconclusive means small, poorly fitted or top-dose-only effect, or another doubt; inactive means no such curve, though single readings can be large; an effect the other way counts as inactive or inconclusive.

SMILES | VP16 counter | Six1-Eya2 blk | RORgamma inh | p53 reactivation | CtBP-E1A inh
S=c1[nH]nc(-c2ccco2)n1/N=C/c1ccccn1 | -2% | . | -22% | -4% | .
c1ccc(-c2nc(-c3ccncc3)n[nH]2)nc1 | 13µM* | -89* | 5µM* | 10% | -1
S=C(Nc1cccnc1)N1CCCCC1 | -1% | 2 | 31% | -3% | 2
COc1ccc(NC(=O)c2nc(S(=O)(=O)Cc3cccc(C)c3)ncc2Cl)c(OC)c1 | 7.9µM* | 2 | ? | -32% | .
COc1cccc(-c2cncnc2NCCN2CCOCC2)c1 | 1% | . | 7% | . | .
O=C(/C=C/c1cccc(O)c1)c1ccc(N2CCOCC2)cc1 | ? | 4 | 3.5µM* | ? | -6
O=C(N/N=C1/CCc2ccccc21)C1CC1 | 4% | 0 | 8% | 6% | -1
COc1ccccc1N(C)S(=O)(=O)c1ccc(C(=O)Nc2ccncc2)cc1 | . | -1 | . | -2% | -2
CCn1c(C)nc2cc(NC(=O)Nc3cccc(C(C)=O)c3)ccc21 | 14µM* | -1 | 16µM* | 14% | .
S=c1[nH]nc(-c2ccccn2)n1/N=C/c1cccc(Cl)c1 | ? | ? | 11µM* | -3% | ?
CS(=O)(=O)c1ccc(-c2nnc(NC(=O)c3ccc(S(=O)(=O)N4CCCC4)cc3)o2)cc1 | . | -18 | . | 8% | -9
Cc1ccc(NC(=S)NNC(=O)c2ccccc2OC(F)F)cc1 | -14% | 1 | ? | ? | -24
COc1ccc(-c2nc3cnc(N4CCNCC4)nc3n(-c3ccccc3)c2=O)cc1 | -7% | . | -18% | . | .
O=C(c1ccc(CNS(=O)(=O)c2ccc(F)cc2)cc1)N1CCCCCC1 | . | 0 | . | . | 1
O=C(CCl)N(C1CCCC1)C1CCS(=O)(=O)C1 (configuration not stated) | 16µM* | -2 | ? | -22% | -10
CCOC(=O)Nc1ccc(C(=O)/C=C/c2ccccc2)cc1 | ? | 0 | 7.1µM* | 18% | 5
Cc1ccc2c(c1)C1CN(C)CCC1N2C(=S)NC(=O)c1ccc(Br)cc1 (configuration not stated) | -73% | -5 | 0.11µM* | 11% | -1
CCC(=O)Nc1nc2ccccc2n1Cc1ccccc1 | 2.2µM* | 1 | 0.71µM* | 0% | 4
COc1cccc(NC(=O)Nc2ccc3nc(C)c(C)nc3c2)c1 | 19% | -2 | ? | . | -9
C/C(=N\NC(=O)c1ccc(-c2ccccc2)cc1)C1C(=O)c2ccccc2C1=O | 12% | ? | ? | 4% | -4
Cc1ccc(NC(=S)N2CCCCCC2)c(C)c1 | 18µM* | 6 | ? | 18% | 2
CSc1nc(C)cc(OCC(=O)N/N=C/c2ccccc2O)n1 | 0.71µM* | -68* | 0.89µM* | ? | -69*
Nc1ccccc1Sc1nc2ccccc2[nH]1 | 13µM* | -19 | 3.5µM* | ? | 3
CS(=O)(=O)CCCCN=C=S | -16% | . | 13µM* | . | .
Cc1ccccc1-c1cccc([C@@H]2C[C@H]3[C@H](CON3C)CN2Cc2ccccc2)c1 | . | -16 | . | . | -18
SMILES | VP16 counter | Six1-Eya2 blk | RORgamma inh | p53 reactivation | CtBP-E1A inh
O=C(O)c1ccc(NC2=Nc3cccc4cccc2c34)cc1 | 29% | 3 | 34% | 2% | -20
O=C(N/N=C/c1sc(N2CCOCC2)nc1-c1ccccc1)c1ccccc1O | 2.8µM* | ? | 2.2µM* | -10% | ?
CCCNc1nc(N)nc(-c2cc(Cl)ccc2OC)n1 | 19% | -11 | 14% | -2% | 1
COc1ccc(N2CCN(C(=O)c3cc4c(s3)-c3ccccc3S(=O)(=O)C4)CC2)cc1 | -8% | -15 | 23% | 2% | -30
CN(C)S(=O)(=O)c1cccc(NC(=S)NN=C(Cc2ccccc2)Cc2ccccc2)c1 | ? | -13 | 13µM* | 6% | 0
CC1=C(C(=O)OCc2ccccc2)C(c2ccccc2Cl)NC(=O)N1CCCC(=O)O (configuration not stated) | -5% | 3 | -19% | . | -2
Cc1ccc(C(c2nnnn2C(C)(C)C)N2CCC(C)CC2)cc1 (configuration not stated) | -16% | 1 | ? | -3% | 2
Cc1ccc(CNC(=O)[C@H](C)[C@H]2C[C@]2(C)[C@H](NC(=O)OCc2ccccc2)c2ccccc2)c(F)c1F | 5% | . | 28% | . | .
Cc1cccc(C)c1-n1c(C)cc(/C=N/NC(=O)c2ccncc2)c1C | 2.2µM* | -8 | 1.3µM* | 0% | -13
COc1ccccc1-c1nnc(NC(=O)C(C)Sc2nncn2C)s1 (configuration not stated) | -6% | -7 | 1% | 1% | .
Cc1ccccc1CSCC(=O)N/N=C/c1cccs1 | -25% | -2 | 18µM* | 0% | -3
O=[N+]([O-])c1cncc([N+](=O)[O-])c1Nc1cccc(O)c1 | 11µM* | -28 | ? | -6% | -28
COC(=O)C(Cc1ccccc1)NC(=O)c1ccc(C)cc1 (configuration not stated) | -12% | 3 | 13% | 3% | .
c1ccc2nc(-c3nc4ccccc4o3)ccc2c1 | 10µM* | 7 | -3% | 8% | 14
Cc1cccc(CNc2ncncc2-c2cccnc2)c1 | 1% | . | 0% | . | .
O=C(NN=C(c1ccccc1)c1ccccn1)c1ccccc1 | . | -68* | . | ? | 6
COCCn1c(C)cc(C(=O)COC(=O)c2ccc[nH]c2=O)c1C | 3.5µM* | 8 | 4.5µM* | 28% | 5
CS(=O)(=O)c1ccc(C(=O)OCc2nnc(-c3ccc(Cl)cc3)o2)cc1[N+](=O)[O-] | -2% | -16 | 10µM* | -11% | -1
N/C(=N\OC(=O)c1ccc(Cl)cc1)c1ccn[nH]1 | ? | 0 | 14µM* | 19% | -2

Source: PubChem
